Calls of active or inactive are those of the source. Rule for the calls: active = hit-call score of the fitted dose curve at least 0.9, where 1 is the maximum; inactive = score below 0.9.
Tests used:
Conditions in all cases: mRNA level, 48 h; actives raise or lower the signal
[1] = read-out: Ezrin (EZR), EZR (gene 7430); test: LTEA_HepaRG_EZR: Life Technologies and Expression Analysis (LTEA) Assay for Ezrin (EZR) using HepaRG (AID 2283491)
In short: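 Differentiated human HepaRG cells, 48 h after plating, were exposed in serum-free induction medium for 48 hours to eight half-log concentrations up to 100 uM in 0.5% DMSO. EZR mRNA was measured by TaqMan qRT-PCR, normalized to ACTB, GAPDH and POLR2A, and fitted bidirectionally against DMSO.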

[2] = read-out: Cytochrome P450 3A7 (Homo sapiens) (UniProt P24462); test: LTEA_HepaRG_CYP3A7: Life Technologies and Expression Analysis (LTEA) Assay for CYP3A7 using HepaRG (AID 2283492)
In short: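 Differentiated HepaRG cells in serum-free induction medium exposed 48 h in duplicate to 8-point half-log series from 100 uM top in 0.5% DMSO. CYP3A7 mRNA by qRT-PCR, normalized to ACTB/GAPDH/POLR2A, bidirectional fit versus DMSO.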

[3] = read-out: CYP3A5 (gene 1577); test: LTEA_HepaRG_CYP3A5: Life Technologies and Expression Analysis (LTEA) Assay for CYP3A5 using HepaRG (AID 2283493)
In short: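 Readout was CYP3A5 mRNA by qRT-PCR. HepaRG cultures were exposed for 48 h in serum-free induction medium to chemicals at up to 100 uM, and responses were fitted in both directions relative to DMSO vehicle.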

[4] = read-out: Fatty Acid-Binding Protein 1 (FABP1), FABP1 (gene 2168); test: LTEA_HepaRG_FABP1: Life Technologies and Expression Analysis (LTEA) Assay for Fatty Acid-Binding Protein 1 (FABP1) using HepaRG (AID 2283494)
In short: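 qRT-PCR readout of FABP1 transcript (normalized to three housekeeping genes) after 48 h chemical exposure of HepaRG cells; eight concentrations, half-log steps, max 100 uM, 0.5% DMSO vehicle; gain or loss fitted relative to DMSO baseline.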

[5] = read-out: Cytochrome P450 4A22 (Homo sapiens) (UniProt Q5TCH4); test: LTEA_HepaRG_CYP4A22: Life Technologies and Expression Analysis (LTEA) Assay for Cytochrome P450 4A22 (CYP4A22) using HepaRG (AID 2283495)
In short: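 Differentiated HepaRG cells in serum-free induction medium exposed 48 h in duplicate to eight half-log concentrations up to 100 uM in 0.5% DMSO. CYP4A22 mRNA quantified by TaqMan qRT-PCR, normalized to ACTB, GAPDH and POLR2A; bidirectional fit versus DMSO.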

[6] = read-out: Cytochrome P450 7A1 (Homo sapiens) (UniProt P22680); test: LTEA_HepaRG_CYP7A1: Life Technologies and Expression Analysis (LTEA) Assay for Cytochrome P450 7A1 (CYP7A1) using HepaRG (AID 2283496)
In short: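 Using 0.5% DMSO as vehicle and baseline, chemicals were tested in duplicate over an 8-point range from 100 uM on HepaRG cells for 48 h; qRT-PCR signals were normalised to ACTB, GAPDH and POLR2A.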

[7] = read-out: Glutathione S-Transferase (GSTA2), GSTA2 (gene 2939); test: LTEA_HepaRG_GSTA2: Life Technologies and Expression Analysis (LTEA) Assay for Glutathione S-Transferase (GSTA2) using HepaRG (AID 2283497)
In short: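 qRT-PCR readout of GSTA2 transcript, normalized to three housekeeping genes, fitted bidirectionally against 0.5% DMSO baseline. Differentiated HepaRG cells received compound for 48 h at 8 concentrations (top 100 uM, half-log steps).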

[8] = read-out: Glutamate-cysteine ligase catalytic (GCLC), GCLC (gene 2729); test: LTEA_HepaRG_GCLC: Life Technologies and Expression Analysis (LTEA) Assay for Glutamate-cysteine ligase catalytic (GCLC) using HepaRG (AID 2283498)
In short: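 HepaRG, 48 h exposure, 8-pt half-log series from 100 uM, 0.5% DMSO vehicle; TaqMan qRT-PCR for GCLC mRNA, housekeeping-normalized; bidirectional curve fit vs DMSO baseline.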

[9] = read-out: growth arrest and DNA damage 45 (GADD45G), GADD45G (gene 10912); test: LTEA_HepaRG_GADD45G: Life Technologies and Expression Analysis (LTEA) Assay for growth arrest and DNA damage 45 (GADD45G) using HepaRG (AID 2283499)
In short: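 Differentiated human HepaRG cells, 48 h post-plating, exposed 48 h in serum-free induction medium to 8 half-log concentrations (top 100 uM, 0.5% DMSO) in duplicate. GADD45G mRNA measured by Fluidigm TaqMan qRT-PCR, normalized to ACTB, GAPDH, POLR2A; bidirectional fit versus DMSO.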

[10] = read-out: Glutamate-cysteine ligase regulatory (GCLM), GCLM (gene 2730); test: LTEA_HepaRG_GCLM: Life Technologies and Expression Analysis (LTEA) Assay for Glutamate-cysteine ligase regulatory (GCLM) using HepaRG (AID 2283500)
In short: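 In this multiplexed HepaRG gene-expression assay, GCLM mRNA change after 48 h treatment (8 concentrations, max 100 uM) was scored against DMSO by bidirectional curve fitting.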

[11] = read-out: Glutathione S-transferase M3 (GSTM3), GSTM3 (gene 2947); test: LTEA_HepaRG_GSTM3: Life Technologies and Expression Analysis (LTEA) Assay for Glutathione S-transferase M3 (GSTM3) using HepaRG (AID 2283501)
In short: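 Differentiated human HepaRG cells were exposed in duplicate for 48 h in serum-free induction medium, 8 points from 100 uM top in half-log steps, 0.5% DMSO. GSTM3 mRNA was measured by TaqMan qRT-PCR, normalized to ACTB, GAPDH and POLR2A; bidirectional fit versus DMSO.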

[12] = read-out: Heat shock 70 kDa protein 1 (HSPA1A), gene 3303; test: LTEA_HepaRG_HSPA1A: Life Technologies and Expression Analysis (LTEA) Assay for Heat shock 70 kDa protein 1 (HSPA1A) using HepaRG (AID 2283502)
In short: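 An oxidative-stress marker readout: HepaRG cells treated 48 h in duplicate with an eight-point series (highest 100 uM) had HSPA1A mRNA quantified by TaqMan qRT-PCR. Activity was fitted in both directions using 0.5% DMSO as baseline.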

[13] = read-out: Hypoxia-inducible factor 1-alpha (Homo sapiens) (UniProt Q16665); test: LTEA_HepaRG_HIF1A: Life Technologies and Expression Analysis (LTEA) Assay for Hypoxia-inducible factor 1 (HIF1A) Trancription factor using HepaRG (AID 2283503)
In short: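 Gain- or loss-of-signal HIF1A mRNA changes are fitted against a DMSO baseline. HepaRG cultures receive eight concentrations, highest 100 uM, for 48 h in serum-free induction medium with 0.5% DMSO.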

[14] = read-out: HGF (gene 3082); test: LTEA_HepaRG_HGF: Life Technologies and Expression Analysis (LTEA) Assay for Hepatocyte Growth Facto (HGF) using HepaRG (AID 2283505)
In short: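 Differentiated HepaRG cells in serum-free induction medium exposed 48 h in duplicate, 8 half-log concentrations from 100 uM in 0.5% DMSO. HGF mRNA by qRT-PCR, normalised to ACTB, GAPDH, POLR2A; bidirectional fitting.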

[15] = read-out: Insulin Like Growth Factor 1 (IGF1), IGF1 (gene 3479); test: LTEA_HepaRG_IGF1: Life Technologies and Expression Analysis (LTEA) Assay for Insulin Like Growth Factor 1 (IGF1) using HepaRG (AID 2283506)
In short: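 Endpoint: IGF1 mRNA change by qRT-PCR, housekeeping-normalized, fitted bidirectionally relative to 0.5% DMSO vehicle. Human HepaRG cells were treated 48 h in serum-free induction medium, eight half-log concentrations topping at 100 uM.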

[16] = read-out: Intercellular Adhesion Molecule 1 (ICAM1), ICAM1 (gene 3383); test: LTEA_HepaRG_ICAM1: Life Technologies and Expression Analysis (LTEA) Assay for Intercellular Adhesion Molecule 1 (ICAM1) using HepaRG (AID 2283507)
In short: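 Differentiated human HepaRG cells in serum-free induction medium exposed 48 h in duplicate to 8 half-log concentrations (top 100 uM, 0.5% DMSO). ICAM1 mRNA quantified by TaqMan qRT-PCR, normalized to ACTB, GAPDH and POLR2A; bidirectional fitting versus DMSO.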

[17] = read-out: Insulin-like growth factor-binding protein 1 (IGFBP1), IGFBP1 (gene 3484); test: LTEA_HepaRG_IGFBP1: Life Technologies and Expression Analysis (LTEA) Assay for Insulin-like growth factor-binding protein 1 (IGFBP1) using HepaRG (AID 2283508)
In short: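 HepaRG cells, plated 48 h then switched to serum-free induction medium, exposed in duplicate for 48 h to 8-point half-log series from 100 uM in 0.5% DMSO. mRNA measured by qRT-PCR, normalized to ACTB/GAPDH/POLR2A; bidirectional fit versus DMSO.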

[18] = read-out: Interleukin 6 (IL6), IL6 (gene 3569); test: LTEA_HepaRG_IL6: Life Technologies and Expression Analysis (LTEA) Assay for Interleukin 6 (IL6) using HepaRG (AID 2283509)
In short: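 qRT-PCR read-out of IL6 transcript, normalized to three housekeeping genes, after 48 h chemical exposure of HepaRG cells; 8-point half-log series, top 100 uM, 0.5% DMSO vehicle. Bidirectional curve fitting against DMSO baseline.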

[19] = read-out: Interleukin 6 Receptor (IL6R), IL6R (gene 3570); test: LTEA_HepaRG_IL6R: Life Technologies and Expression Analysis (LTEA) Assay for Interleukin 6 Receptor (IL6R) using HepaRG (AID 2283510);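 for AC50: TaqMan qRT-PCR signal normalized to ACTB GAPDH and POLR2A housekeeping genes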
In short: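 In this HepaRG screen, test chemicals act on cells for 48 h at up to 100 uM (eight half-log points, duplicate wells). IL6R expression is quantified by qRT-PCR after normalization to ACTB, GAPDH and POLR2A, with DMSO as baseline.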

[20] = read-out: 3-Hydroxy-3-Methylglutaryl-CoA Synthase 2 (HMGCS2), HMGCS2 (gene 3158); test: LTEA_HepaRG_HMGCS2: Life Technologies and Expression Analysis (LTEA) Assay for 3-Hydroxy-3-Methylglutaryl-CoA Synthase 2 (HMGCS2) using HepaRG (AID 2283504)
In short: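 Human HepaRG cells in serum-free induction medium were exposed in duplicate for 48 h to 8-point half-log series from 100 uM top in 0.5% DMSO. HMGCS2 mRNA measured by TaqMan qRT-PCR, normalised to ACTB, GAPDH, POLR2A; bidirectional fit versus DMSO.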

Measured: AC50

Sequence of Cytochrome P450 3A7 (Homo sapiens) (P24462 whole entry, looked up): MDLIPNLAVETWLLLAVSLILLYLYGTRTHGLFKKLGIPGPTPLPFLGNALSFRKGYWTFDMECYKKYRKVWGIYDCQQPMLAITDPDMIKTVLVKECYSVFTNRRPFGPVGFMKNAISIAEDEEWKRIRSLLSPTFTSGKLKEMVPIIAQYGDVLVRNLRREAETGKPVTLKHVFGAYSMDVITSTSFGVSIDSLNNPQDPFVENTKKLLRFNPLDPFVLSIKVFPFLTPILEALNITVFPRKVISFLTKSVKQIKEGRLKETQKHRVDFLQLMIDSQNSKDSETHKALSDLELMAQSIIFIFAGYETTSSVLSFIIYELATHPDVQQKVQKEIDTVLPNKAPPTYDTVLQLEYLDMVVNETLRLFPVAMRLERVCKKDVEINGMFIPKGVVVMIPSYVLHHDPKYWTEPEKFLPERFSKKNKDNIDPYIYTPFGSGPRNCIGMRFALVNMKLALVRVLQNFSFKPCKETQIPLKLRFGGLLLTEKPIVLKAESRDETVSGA
Sequence of Hypoxia-inducible factor 1-alpha (Homo sapiens) (Q16665 whole entry, looked up): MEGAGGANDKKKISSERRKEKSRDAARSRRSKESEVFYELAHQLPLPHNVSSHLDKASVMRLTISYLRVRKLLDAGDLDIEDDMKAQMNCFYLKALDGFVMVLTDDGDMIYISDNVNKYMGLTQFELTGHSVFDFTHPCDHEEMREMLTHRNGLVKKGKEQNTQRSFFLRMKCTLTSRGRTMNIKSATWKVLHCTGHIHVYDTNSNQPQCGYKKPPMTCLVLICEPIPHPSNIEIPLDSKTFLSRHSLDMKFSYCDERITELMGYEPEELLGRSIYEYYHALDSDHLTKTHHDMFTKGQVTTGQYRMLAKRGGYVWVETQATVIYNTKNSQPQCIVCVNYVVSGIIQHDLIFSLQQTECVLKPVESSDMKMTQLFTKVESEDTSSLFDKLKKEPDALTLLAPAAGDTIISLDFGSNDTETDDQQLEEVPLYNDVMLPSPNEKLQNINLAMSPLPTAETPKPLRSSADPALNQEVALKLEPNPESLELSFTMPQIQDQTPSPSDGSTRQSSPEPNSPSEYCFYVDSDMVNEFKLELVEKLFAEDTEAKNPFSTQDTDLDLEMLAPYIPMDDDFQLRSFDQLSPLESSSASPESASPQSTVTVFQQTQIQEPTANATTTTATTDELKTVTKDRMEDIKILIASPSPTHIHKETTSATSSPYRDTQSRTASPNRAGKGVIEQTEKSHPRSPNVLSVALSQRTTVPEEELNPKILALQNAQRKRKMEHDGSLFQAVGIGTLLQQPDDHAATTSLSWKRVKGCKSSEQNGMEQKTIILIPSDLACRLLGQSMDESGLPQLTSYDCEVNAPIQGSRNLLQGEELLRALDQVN

CN[C@H]1CC[C@@H](c2ccc(Cl)c(Cl)c2)c2ccc(S(N)(=O)=O)cc21
inactive: [1] | [2] | [3] | [7] | [8] | [10] | [11] | [13] | [14]
active: [4] 50 µM | [5] 15.8 µM | [6] 12.2 µM | [9] 71.1 µM | [12] 72.1 µM | [15] 87.7 µM | [16] 74.8 µM | [17] 57.7 µM | [18] 77.4 µM | [19] 50 µM

CCCCCCCC=O
not listed: [11] | [17]
inactive: all other assays above

Nc1nc(N)c2nc(CNc3ccc(C(=O)N[C@@H](CCC(=O)O)C(=O)O)cc3)cnc2n1
active: [3] 0.0852 µM | [6] 0.162 µM | [7] 0.12 µM | [17] 0.0937 µM
not listed: [13]
inactive: all other assays above

C[Si]1(C)O[Si](C)(C)O[Si](C)(C)O[Si](C)(C)O1
not listed: [11] | [17]
inactive: all other assays above

Cc1cccc(C)c1O
not listed: [17] | [20]
inactive: all other assays above

Cc1ccc(N(C)C)cc1
not listed: [11]
inactive: all other assays above

COc1cc(-c2nc(NC(=O)c3cc4cc(C)cc(C)c4n3CC(=O)O)sc2CCC2CCCCC2)c(OC)cc1Cl
inactive: [16]
active: [1] 19.8 µM | [2] 7.24 µM | [3] 9.6 µM | [4] 4.12 µM | [5] 6.57 µM | [6] 4.44 µM | [7] 7.06 µM | [8] 14 µM | [9] 3.17 µM | [10] 19.4 µM | [11] 3.86 µM | [12] 11.1 µM | [13] 11 µM | [14] 6.32 µM | [15] 6.45 µM | [18] 4.98 µM | [19] 26.5 µM

NS(=O)(=O)c1cc2c(cc1Cl)NCNS2(=O)=O
not listed: [13] | [20]
inactive: all other assays above

CC1(C)NC(=O)NC1=O
not listed: [11] | [17]
inactive: all other assays above

CC(C)c1ccc(C(=O)N=C(N)N)cc1S(C)(=O)=O
active: [2] 0.74 µM | [5] 8.37 µM | [8] 0.336 µM | [10] 0.441 µM | [11] 0.446 µM | [12] 7.39 µM | [14] 7.39 µM | [15] 0.362 µM | [16] 0.388 µM | [19] 0.276 µM
inactive: [1] | [3] | [4] | [6] | [7] | [9] | [13] | [18]

CC(=O)Oc1ccccc1C(=O)O
not listed: [13] | [20]
inactive: all other assays above

CCNc1cccc(C)c1
not listed: [11]
inactive: all other assays above

Oc1ccc2ccccc2c1N=Nc1ccccc1
inactive: [1] | [5] | [11] | [12] | [13] | [14] | [16] | [18]
active: [2] 2.19 µM | [3] 8.1 µM | [4] 16.2 µM | [6] 16.3 µM | [7] 3.38 µM | [8] 5.52 µM | [9] 12.6 µM | [10] 24.6 µM | [15] 50 µM | [19] 15.7 µM

O=C(N[C@@H](Cc1ccccc1)[C@@H](O)C(=O)N1C[C@@H](O)[C@@H](O)C1)c1cc2cc(Cl)ccc2[nH]1
active: [1] 9.92 µM | [2] 12.6 µM | [5] 14.3 µM | [7] 81.7 µM | [20] 89 µM | [17] 63.4 µM
not listed: [11]
inactive: all other assays above

Source: PubChem BioAssay (EPA / NIEHS)
